This note sets out measurements from PubChem BioAssay (NCI).

Test in all cases: NCI-60 one-dose screen, 48 h (100 = growth as untreated, 0 = no growth, -100 = all killed)
Settings in all cases: 10 µM unless noted

Assay [1] has as its system HCT-15 colon.
Assay [2] relates to HT29 colon.
Assay [3] deals with SNB-75 CNS.
In assay [4] the test system is SNB-19 CNS.
The test system of assay [5] is U251 CNS.
Assay [6] has as its system PC-3 prostate.
In assay [7] the test system is SK-MEL-5 melanoma.
Assay [8] has as its system UACC-62 melanoma.
The test system of assay [9] is LOX IMVI melanoma.
Assay [10] deals with SK-MEL-28 melanoma.
Assay [11] relates to SK-MEL-2 melanoma.
Assay [12] relates to EKVX NSCLC.
Assay [13] has as its system SN12C renal.
The subject of assay [14] is UO-31 renal.
Assay [15] relates to TK-10 renal.
Assay [16] deals with ACHN renal.
In assay [17] the test system is A498 renal.
Assay [18] has as its system CCRF-CEM leukemia.
In assay [19] the test system is MOLT-4 leukemia.
In assay [20] the test system is SR leukemia.

The structures appear in SMILES notation. Compounds without any hit were thinned out: in the full panel of roughly 83,000, 20% have a hit.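 Results are percent growth after 48 hours of single-concentration exposure. 100 means growth as in untreated cells, lower positive values show inhibition; negative values down to -100 show cell death.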 A number with no mark means an inactive call. Calls of active or inactive are those of the source. Rule for the calls: active = growth percent below 10; inactive = the rest.

For the molecule `CCCCC(=O)Nc1c(C(=O)Nc2ccccc2)sc2nc3c(cc12)C(OC(=O)CCCC)CCC3` (stereo not given), the growth is 81.3% in [1]; 79.4% in assay [2]; 89.3% in assay [3]; 97.2% in assay [4]; 79.8% in assay [5]; 90.7% in assay [6]. Further, the growth in [7] is 84.5%; in assay [8], 87.6%; in assay [9], 85.1%; in assay [10] it was 110%; in assay [11], 93.8%; in [12], 91.9%. For the same molecule, the growth in [13] was 96.9%; in assay [14], 89%; in [15] it was 98.2%; in assay [16] it was 115%; in assay [17] it was 64.7%; in assay [18], 69.8%. Further, the growth was 75.9% in [19] and -10.6% (active) in [20].
Turning to `COc1ccc2nc(-c3ccc(Cl)cc3)cc(-c3nnc(SC/C(=N/O)c4ccccc4)o3)c2c1`, the growth was 48.3% in assay [1]; 27% in assay [2]; 84.8% in assay [3]; 68.4% in assay [4]; 17.3% in assay [5]; 30% in [6]. The growth in [7] was 25.9%; in [8], 49.1%; in [9], 44.2%; in [10], 44.2%; in [11] it was 61.3%; in assay [12], 72.8%. Further, the growth is 17.5% in assay [13]; 89.7% in [14]; 75% in assay [15]; 47.5% in assay [16]; 63.5% in assay [17]; 54.1% in assay [18]. In addition, the growth in assay [19] was 52.5%; in assay [20], 7.97% (active).
As for `CC(C)(C#N)c1cc(F)cc(C(=O)Nc2cc(Nc3ncccc3-c3ncnc4nc[nH]c34)ccc2F)c1`, the growth in assay [1] was 37.8%; in [2], 10.1%; in assay [3], 78.7%; in assay [4] it was 58%; in [5], 40.7%; in [6] it was 54.2%. For the same molecule, the growth in assay [7] was 20.3%; in assay [8] it was 9.35% (active); in [9], -23.6% (active); in assay [10] it was 18.5%; in assay [11], -12.8% (active); in assay [12], 59.5%. Further, the growth was 56.7% in assay [13]; 12.8% in assay [14]; 49% in assay [15]; 38.5% in assay [16]; -4.87% (active) in assay [17]; 38.9% in [18]. Also, the growth in assay [19] was 29.2%; in assay [20] it was 35.5%.
For `N#C/C(=C/c1ccc(O)c([N+](=O)[O-])c1)c1nc(-c2ccc([N+](=O)[O-])cc2)cs1`, the growth in [1] was 24.7%; in assay [2], 52.7%; in assay [3] it was 80.5%; in assay [4] it was 34.5%; in [5], 22.1%; in [6], 29.9%. Also, the growth in assay [7] is 5.51% (active); in assay [8], -17.2% (active); in assay [9] it was 38.2%; in assay [10], 35.5%; in [11], 16.9%; in assay [12] it was 26.5%. The growth is 36.3% in assay [13]; 37.6% in assay [14]; 52.7% in [15]; 36.1% in assay [16]; 21.3% in [17]; 25.5% in assay [18]. Also, the growth was 25.1% in assay [19] and 47.7% in [20].
As for `C#C[C@@]1(O)[C@@H](CO)O[C@@H](n2cc(Cl)c3c(N)ncnc32)[C@@H]1O`, the growth in assay [1] was 1.65% (active); in assay [2] it was 5.79% (active); in assay [3], -42.4% (active); in assay [4] it was 2.86% (active); in assay [5], -6.87% (active); in assay [6] it was -17.3% (active). The growth in assay [7] was -61% (active); in assay [8] it was -54.2% (active); in assay [9] it was -72.5% (active); in [10], 42.6%; in assay [11], -20.6% (active); in [12], -32.4% (active). For the same molecule, the growth in [13] was 1.7% (active); in [14] it was -60.1% (active); in assay [15], -3.3% (active); in [16] it was -12.5% (active); in [17], -68.8% (active); in [18], 5.93% (active). For the same molecule, the growth was 1.07% (active) in assay [19] and 0.983% (active) in assay [20].
Take `COc1cc(C)ccc1Oc1nc(Nc2ccc(N3CCOCC3)cc2)ncc1N=Cc1cc(C(F)(F)F)cc(C(F)(F)F)c1`: the growth was 92% in assay [1]; 64.5% in [2]; 40.1% in assay [3]; 94.4% in assay [4]; 71.5% in [5]; 77.4% in assay [6]. Also, the growth was 91% in assay [7]; 81% in assay [8]; 61.3% in [9]; 96.7% in [10]; 70.2% in assay [11]; 81.7% in assay [12]. The growth in assay [13] is 80.3%; in assay [14] it was 47.6%; in assay [15] it was 81.6%; in assay [16], 56.3%; in assay [17], 58.8%; in [18], 82%. Further, the growth in assay [19] was 44.7%; in assay [20], 49.7%.
With `CC1=C(CCCOC(=O)NCCCl)C2=C(C)C3(CC3)[C@@](C)(O)C(=O)C2=C1`, the growth in assay [1] is 24.9%; in assay [2] it was 31.1%; in assay [3] it was 58.3%; in assay [4], 57.3%; in assay [5] it was 54.2%; in [6], 38%. For the same molecule, the growth in assay [7] was 7.89% (active); in assay [8], 49.9%; in assay [9], 61.1%; in [10] it was 69.3%; in assay [11], 14.5%; in assay [12], 54.3%. The growth in [13] is 45.7%; in [14], -42.1% (active); in assay [15], 9.96% (active); in [16] it was 5.75% (active); in assay [17], -9.87% (active); in [18] it was 79.9%. Moreover, the growth is 70.4% in assay [19] and 82.9% in assay [20].
Regarding `COc1cc(/C=C/C(=O)c2ccc(NC(=O)CSc3nnc(-c4cc(OC)c(OC)c(OC)c4)n3-c3ccccc3)cc2)cc(OC)c1OC`, the growth is -37.6% (active) in [1]; 1.25% (active) in assay [2]; 45.4% in assay [3]; 35.8% in [4]; -8.68% (active) in assay [5]; 28% in [6]. Further, the growth was 17.6% in [7]; 20.8% in assay [8]; -52.3% (active) in [9]; 33.3% in assay [10]; 32.1% in [11]; 31.3% in assay [12]. Also, the growth is 41% in assay [13]; -50.3% (active) in [14]; 45.1% in assay [15]; 17.9% in [16]; -12.1% (active) in assay [17]; 6.02% (active) in assay [18]. The growth in assay [19] was 5.18% (active); in assay [20], 2.13% (active).
